Structures are written as SMILES. Inconclusive results are not listed. Entries that show only a call come without a potency. Activity calls are given as the source filed them. The call rests on the fitted dose curve; in most records, active means well fitted activation curve with a large enough effect; inconclusive means small, poorly fitted or top-dose-only effect; inactive means no such curve, though single readings can be large or run the other way.
Potency means the concentration at half of the fitted maximal effect.

The nature of this assay: qHTS Assay for Rab9 Promoter Activators: Initial hit validation from the primary screen. The conditions noted are these: Huh7 Rab9 promoter luciferase reporter, 24 h; series mostly up to 46.1 µM. The method in brief: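 Huh7 cells stably carrying a Rab9 promoter–luciferase construct, plated in reduced-serum medium with 10% FBS, rested 2 h, then exposed to compounds in DMSO for 24 h at 37C. Luminescence read 10 min after adding Amplite luciferase reagent.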
As to `COc1cccc(C(C(=O)NC2CCCC2)N(CCC(C)C)C(=O)CCC(=O)Nc2cc(C)on2)c1` (centres undefined), the Potency entry was “inactive”.
In the case of `Nc1ccc(C(=O)Nc2ccccc2N)cc1` it was 15800 nM (active); in that of `Nc1nc(SCCO)[nH]c(=O)c1NC(=O)c1ccco1`, “inactive”; in that of `COc1ccc(NC(=O)Nc2ccc(Cc3ccncc3)cc2)cc1OC`, “inactive”.
Regarding `O=[N+]([O-])c1cnccc1Nc1ccc(F)cc1`, the Potency entry is “inactive”.
Take `Cc1[nH]n(-c2cccc3ccccc23)c(=O)c1/C=N/c1sc2c(c1C#N)CCC2`: the Potency entry was “inactive”.
Regarding `NC(=O)C1(NC(=O)[C@@H]2CC3(CC(c4cccc(NC(=O)[C@@H]5CCC(=O)N5)c4)=NO3)CN2C(=O)c2ccccc2)CC1` (some centres undefined), the Potency result is “inactive”.
As to `COc1ccc(-c2nnc(SCC(=O)/C(C#N)=C(\C)N)o2)cc1`, the Potency is 315 nM (active).
As for `O=C(NCCc1ccccc1)c1cc2ncc(Br)cn2n1`, the Potency is 25000 nM (active).
`CCc1cc(C(=O)Nc2ccccc2)cs1`: the Potency was 2810 nM (active).
As for `COc1cccc(C2Nc3ccccc3NC3=C2C(=O)CC(C)(C)C3)c1` (centres undefined), the Potency result was “inactive”.
For `COc1cccc(NC(=O)CN2C(=O)CSc3ccc(S(=O)(=O)N4CCC(C)CC4)cc32)c1`, the Potency entry was “inactive”.
Regarding `CC(C)(C)C(=O)N/C(N)=N/c1nc2ccccc2o1`, the Potency is 628 nM (active).
For `Nc1c(N(CCO)C(=O)/C=C/c2ccco2)c(=O)[nH]c(=O)n1Cc1ccccc1`, the Potency entry was “inactive”.
Consider `O=C(CSc1nnc(-c2ccccn2)o1)Nc1ccccc1F`, for which the Potency was 1120 nM (active).
To `COc1ccccc1OCCCC(=O)NCc1ccco1` belongs “inactive”; to `Cc1cc(C)c2c(N)c(C(=O)Nc3ccc([N+](=O)[O-])cc3)sc2n1`, 499 nM (active); to `Cc1cccc(C)c1NC(=O)Nc1cccs1`, “inactive”.
As for `CC(C)C1(CCNC(=O)c2cccs2)CCOC(C)(C)C1` (centres undefined), the Potency entry is “inactive”.
As to `Cc1cccc(NC(=O)CSc2nc3ccccc3o2)c1`, the Potency entry is “inactive”.
Regarding `CCC(=O)NC(=S)Nc1ccc(N2CCOCC2)cc1`, the Potency was 39700 nM (active).
Turning to `CCOC(=O)CSc1nc2cc3c(cc2cc1C#N)OCO3`, the Potency was 888 nM (active).
As to `COc1ccc(C2(CNC(=O)/C=C/c3ccco3)CCCC2)cc1OC`, the Potency result is “inactive”.
Consider `COCc1cc(C)nc(N/N=C/c2ccc(-c3ccc(Cl)cc3[N+](=O)[O-])o2)c1C#N`, for which the Potency result is “inactive”.
Regarding `CCCNC(=O)C1CCN(S(=O)(=O)c2ccc3[nH]c(=O)ccc3c2)CC1`, the Potency result was “inactive”.
As for `COc1cccc(CNC(=O)CN(c2cc(C)cc(C)c2)S(=O)(=O)c2c(C)noc2C)c1`, the Potency result is “inactive”.
Regarding `Cc1ccccc1NC(=O)CSc1ccc(-c2cccnc2)nn1`, the Potency entry is “inactive”.
`CCCCc1cc(=O)oc2cc(OCC(=O)N3CCOCC3)ccc12`: the Potency entry is “inactive”.
Take `CCOC(=O)CSc1nc2cc(C)ccc2cc1C#N`: the Potency was 996 nM (active).
For `OCCC1CN(Cc2nc3ccccc3s2)CCN1C1CCCC1` (centres undefined), the Potency entry is “inactive”.
In the case of `COC(=O)CSc1nc2cc3c(cc2cc1C#N)OCO3` it was 353 nM (active); in that of `O=C(CSc1nnc(-c2ccccc2)o1)Nc1ccccc1F`, 112 nM (active); in that of `CCCCCCC(=O)Nc1ccc(C(=O)N/N=C/c2cccnc2)cc1`, “inactive”.
As for `CCOC(=O)C1(Cc2cccc(Cl)c2)CCCN(C(=O)CCSC)C1` (centres undefined), the Potency result was “inactive”.
